# Test results from PubChem BioAssay (EPA / NIEHS).
# “And” between values parts separate entries of the source, which are not always exact repeats. Equal entries are not always repeated. Inconclusive results are not listed. The source holds several records for some structures; these can differ, active in one and inactive in another. The source made the active and inactive calls. Rule for the calls: active = hit-call score of the fitted dose curve at least 0.9, where 1 is the maximum; inconclusive = response in the unintended direction; inactive = score below 0.9.
# Legend:
# [1] = biological target: Androgen Receptor/SRC-1 Co-activator, AR (gene 367) (UniProt P10275); assay: OT_AR_ARSRC1_0960: Odyssey Thera (OT) 16-hour HEK293T Protein-Complementation Assay for Androgen Receptor/SRC-1 Co-activator (AID 2283353);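 note: actives raise the signal above DMSO so potency reflects increased AR and SRC-1 complex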
# Outline: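 Stable HEK293T line carries AR and SRC-1 each linked to a Venus fragment; chemicals are applied for 16 h, cells imaged at two wavelengths, and the 488 nm nucleus/cytoplasm ratio is taken as the signal, rising relative to DMSO.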
# [2] = biological target: Androgen Receptor/SRC-1 Co-activator, AR (gene 367) (UniProt P10275); assay: OT_AR_ARSRC1_0480: Odyssey Thera (OT) 8-hour HEK293T Protein-Complementation Assay for Androgen Receptor/SRC-1 Co-activator (AID 2283354);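 note: hits raise the complementation signal above DMSO so AC50 marks enhancers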
# Outline: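 After 8 h dosing, stably expressing HEK293T cells with split-Venus AR/SRC-1 fusions were imaged (488, 635nm). The 488nm N/C ratio per image gave the endpoint, analysed in the positive direction against DMSO.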
# [3] = biological target: Estrogen receptor beta (Homo sapiens) (UniProt Q92731); assay: OT_ER_ERbERb_0480: Odyssey Thera (OT) 8-hour HEK293T Protein-Complementation Assay for Estrogen Receptor-beta/-beta Homodimer (AID 2283357);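 note: active means signal gain over DMSO baseline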
# Outline: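 Fluorescence gain from complemented reporter fragments on ER-beta LBD homodimer in HEK293T was quantified against DMSO controls after 8 h treatment, fixation in 4% formaldehyde and Draq5 staining.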
# [4] = biological target: Retinoic acid receptor alpha (Homo sapiens) (UniProt P10276); assay: NVS_NR_hRAR_Antagonist: NovaScreen (NVS) Nuclear Receptor Binding Assay for human Retinoic Acid Alpha Receptor Antagonism (RAR) (AID 2283358)
# Outline: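 Chemicals were first tested in duplicate at 25 uM, then actives in concentration series, in a cell-free TR-FRET antagonist binding format. Measurements were taken 2 hours after dosing and loss of signal was evaluated against DMSO controls.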
# [5] = biological target: human Thyroid Receptor Alpha (TRa), THRA (gene 7067) (UniProt P10827); assay: NVS_NR_hTRa_Antagonist: NovaScreen (NVS) Nuclear Receptor Binding Assay for human Thyroid Receptor Alpha Antagonism (TRa) (AID 2283362);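 note: activity is loss of signal relative to DMSO baseline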
# Outline: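 Extracted protein, cell-free; 1 h incubation after dosing; AlphaLISA chemiluminescence binding readout. DMSO = baseline/neg ctrl; signal loss = activity. Primary: duplicate, 25 uM; secondary: conc. series on actives.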
# [6] = biological target: Glucocorticoid receptor (Homo sapiens) (UniProt P04150); assay: NVS_NR_hGR: NovaScreen (NVS) Nuclear Receptor Binding Assay for human Glucocorticoid Receptor (GR) (AID 2283363);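 for AC50: activity is loss of specific radioligand binding signal relative to DMSO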
# Outline: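 Single-readout cell-free binding: radioligand plus extracted receptor, 16-hour dosing, filter radiodetection; 25 uM duplicate primary, concentration series secondary.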
# [7] = biological target: Nuclear receptor subfamily 1 group I member 2 (Homo sapiens) (UniProt O75469); assay: NVS_NR_hPXR: NovaScreen (NVS) Nuclear Receptor Binding Assay for human Pregnane X Receptor (PXR) (AID 2283365);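 note: a drop in FRET signal versus DMSO baseline means the compound binds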
# Outline: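 Human PXR protein, cell-free; compound added, incubated 2 h, TR-FRET read. Signal decrease vs DMSO = binding. Screened 25 uM duplicate, actives re-run as dilution series.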
# [8] = biological target: rat Mineralocorticoid Receptor (MR), Nr3c2 (gene 25672) (UniProt P22199); assay: NVS_NR_rMR: NovaScreen (NVS) Nuclear Receptor Binding Assay for rat Mineralocorticoid Receptor (MR) (AID 2283355)
# Outline: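 Single-concentration duplicate screen (25 uM) of radioligand binding in adrenalectomized rat brain supernatant; scintillation detection 24 h after dosing. Positive and negative controls ran on each plate, and confirmed actives went to concentration-response.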
# [9] = biological target: human Peroxisome Proliferator-activated Receptor alpha (PPARa), PPARA (gene 5465) (UniProt Q07869); assay: NVS_NR_hPPARa: NovaScreen (NVS) Nuclear Receptor Binding Assay for human Peroxisome Proliferator-activated Receptor alpha (PPARa) (AID 2283359);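 note: activity means loss of TR-FRET signal versus DMSO baseline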
# Outline: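 One-hour incubation, cell-free extracted protein, TR-FRET binding readout; signal loss vs DMSO scored. Screen: 25 uM duplicates, confirmatory dose series for actives.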
# [10] = biological target: Retinoic acid receptor alpha (Homo sapiens) (UniProt P10276); assay: NVS_NR_hRARa_Agonist: NovaScreen (NVS) Nuclear Receptor Binding Assay for human Retinoic Acid Alpha Receptor Agonism (RAR) (AID 2283361)
# Outline: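 Compounds screened at 25 uM, duplicate, then in concentration series if active. Detection: TR-FRET gain of signal versus DMSO after 2 h with cell-free extracted RARα.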
# human Thyroid Receptor Alpha (TRa), THRA (gene 7067), sequence (P10827 whole entry, looked up): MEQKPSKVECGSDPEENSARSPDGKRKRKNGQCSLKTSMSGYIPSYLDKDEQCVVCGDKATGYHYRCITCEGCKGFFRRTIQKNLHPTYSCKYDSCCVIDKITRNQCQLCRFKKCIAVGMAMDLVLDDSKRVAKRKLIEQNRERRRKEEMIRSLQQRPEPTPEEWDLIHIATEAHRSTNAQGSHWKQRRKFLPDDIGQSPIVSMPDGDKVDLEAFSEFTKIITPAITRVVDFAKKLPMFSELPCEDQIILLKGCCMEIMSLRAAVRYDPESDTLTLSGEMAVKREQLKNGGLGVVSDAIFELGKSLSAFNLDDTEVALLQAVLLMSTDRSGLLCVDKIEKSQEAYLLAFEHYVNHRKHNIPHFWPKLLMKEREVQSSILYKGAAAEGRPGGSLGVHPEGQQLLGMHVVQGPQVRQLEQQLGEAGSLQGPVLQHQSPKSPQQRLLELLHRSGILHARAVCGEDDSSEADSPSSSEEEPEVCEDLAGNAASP
# Nuclear receptor subfamily 1 group I member 2 (Homo sapiens), sequence (O75469 whole entry, looked up): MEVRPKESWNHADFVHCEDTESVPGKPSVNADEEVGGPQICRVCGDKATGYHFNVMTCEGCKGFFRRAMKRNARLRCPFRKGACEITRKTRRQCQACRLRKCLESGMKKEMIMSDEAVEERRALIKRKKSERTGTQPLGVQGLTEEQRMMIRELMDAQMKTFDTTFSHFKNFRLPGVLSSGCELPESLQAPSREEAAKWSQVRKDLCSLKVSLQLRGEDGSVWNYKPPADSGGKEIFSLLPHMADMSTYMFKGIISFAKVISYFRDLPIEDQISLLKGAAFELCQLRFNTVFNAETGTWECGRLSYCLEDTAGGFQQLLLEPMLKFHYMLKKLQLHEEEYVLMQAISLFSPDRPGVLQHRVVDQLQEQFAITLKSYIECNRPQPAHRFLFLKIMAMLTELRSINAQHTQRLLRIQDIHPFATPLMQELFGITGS
# Androgen Receptor/SRC-1 Co-activator, AR (gene 367), sequence (P10275 whole entry, looked up, the tested form may be a part): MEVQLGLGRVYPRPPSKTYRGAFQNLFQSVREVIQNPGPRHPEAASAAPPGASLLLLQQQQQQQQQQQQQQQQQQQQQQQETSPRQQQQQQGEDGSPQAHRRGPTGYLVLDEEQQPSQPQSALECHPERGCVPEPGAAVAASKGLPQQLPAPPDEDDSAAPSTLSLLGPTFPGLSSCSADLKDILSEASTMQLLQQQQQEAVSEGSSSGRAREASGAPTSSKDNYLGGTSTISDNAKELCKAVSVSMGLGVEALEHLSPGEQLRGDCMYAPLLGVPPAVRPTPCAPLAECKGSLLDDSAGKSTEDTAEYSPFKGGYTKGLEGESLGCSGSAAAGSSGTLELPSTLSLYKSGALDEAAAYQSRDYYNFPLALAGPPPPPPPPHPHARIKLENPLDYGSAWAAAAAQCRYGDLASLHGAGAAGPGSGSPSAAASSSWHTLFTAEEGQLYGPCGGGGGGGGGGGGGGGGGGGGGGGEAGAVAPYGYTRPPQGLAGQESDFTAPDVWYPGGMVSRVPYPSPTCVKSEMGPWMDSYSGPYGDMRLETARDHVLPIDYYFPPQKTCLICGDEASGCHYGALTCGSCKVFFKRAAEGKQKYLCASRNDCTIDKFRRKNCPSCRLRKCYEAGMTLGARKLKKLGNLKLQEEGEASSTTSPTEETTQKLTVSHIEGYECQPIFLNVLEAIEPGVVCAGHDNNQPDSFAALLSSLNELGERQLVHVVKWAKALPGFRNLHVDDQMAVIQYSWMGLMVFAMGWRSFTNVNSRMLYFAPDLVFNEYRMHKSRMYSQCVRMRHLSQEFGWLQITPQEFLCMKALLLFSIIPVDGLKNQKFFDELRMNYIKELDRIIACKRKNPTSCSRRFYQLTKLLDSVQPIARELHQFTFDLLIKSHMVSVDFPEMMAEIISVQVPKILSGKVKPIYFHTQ
# Estrogen receptor beta (Homo sapiens), sequence (Q92731 whole entry, looked up, the tested form may be a part): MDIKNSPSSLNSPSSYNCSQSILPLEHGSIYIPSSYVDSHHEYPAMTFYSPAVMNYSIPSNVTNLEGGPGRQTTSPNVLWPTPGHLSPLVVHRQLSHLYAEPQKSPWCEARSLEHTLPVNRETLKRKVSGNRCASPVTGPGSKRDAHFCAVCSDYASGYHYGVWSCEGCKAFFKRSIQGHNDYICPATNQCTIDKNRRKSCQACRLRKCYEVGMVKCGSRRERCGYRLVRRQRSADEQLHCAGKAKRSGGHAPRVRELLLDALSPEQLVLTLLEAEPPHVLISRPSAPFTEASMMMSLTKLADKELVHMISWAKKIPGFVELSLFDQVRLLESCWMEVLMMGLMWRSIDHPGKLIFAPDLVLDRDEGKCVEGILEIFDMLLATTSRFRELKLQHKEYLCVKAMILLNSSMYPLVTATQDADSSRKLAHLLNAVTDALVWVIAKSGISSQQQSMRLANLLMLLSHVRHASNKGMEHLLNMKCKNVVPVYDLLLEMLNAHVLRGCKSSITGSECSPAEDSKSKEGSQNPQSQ
# Glucocorticoid receptor (Homo sapiens), sequence (P04150 whole entry, looked up): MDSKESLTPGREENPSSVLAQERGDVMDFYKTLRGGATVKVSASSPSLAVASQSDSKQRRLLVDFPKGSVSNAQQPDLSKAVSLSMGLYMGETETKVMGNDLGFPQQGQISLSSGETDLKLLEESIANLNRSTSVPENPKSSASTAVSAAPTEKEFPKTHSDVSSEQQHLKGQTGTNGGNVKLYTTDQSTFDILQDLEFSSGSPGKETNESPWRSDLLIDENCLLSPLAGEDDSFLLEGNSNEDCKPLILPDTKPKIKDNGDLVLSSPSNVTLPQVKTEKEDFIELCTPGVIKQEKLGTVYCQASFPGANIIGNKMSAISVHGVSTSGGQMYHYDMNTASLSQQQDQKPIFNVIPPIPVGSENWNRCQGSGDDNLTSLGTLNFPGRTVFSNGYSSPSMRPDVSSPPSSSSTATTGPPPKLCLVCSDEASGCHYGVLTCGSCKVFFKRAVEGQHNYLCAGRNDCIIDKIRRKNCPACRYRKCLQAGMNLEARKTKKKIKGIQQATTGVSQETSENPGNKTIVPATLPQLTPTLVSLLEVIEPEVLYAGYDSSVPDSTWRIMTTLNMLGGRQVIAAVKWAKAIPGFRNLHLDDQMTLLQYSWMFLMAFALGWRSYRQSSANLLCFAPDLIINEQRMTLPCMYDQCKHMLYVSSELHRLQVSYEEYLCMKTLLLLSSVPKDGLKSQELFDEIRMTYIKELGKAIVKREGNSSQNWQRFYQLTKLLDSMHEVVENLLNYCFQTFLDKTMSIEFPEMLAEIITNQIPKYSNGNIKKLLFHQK
# human Peroxisome Proliferator-activated Receptor alpha (PPARa), PPARA (gene 5465), sequence (Q07869 whole entry, looked up): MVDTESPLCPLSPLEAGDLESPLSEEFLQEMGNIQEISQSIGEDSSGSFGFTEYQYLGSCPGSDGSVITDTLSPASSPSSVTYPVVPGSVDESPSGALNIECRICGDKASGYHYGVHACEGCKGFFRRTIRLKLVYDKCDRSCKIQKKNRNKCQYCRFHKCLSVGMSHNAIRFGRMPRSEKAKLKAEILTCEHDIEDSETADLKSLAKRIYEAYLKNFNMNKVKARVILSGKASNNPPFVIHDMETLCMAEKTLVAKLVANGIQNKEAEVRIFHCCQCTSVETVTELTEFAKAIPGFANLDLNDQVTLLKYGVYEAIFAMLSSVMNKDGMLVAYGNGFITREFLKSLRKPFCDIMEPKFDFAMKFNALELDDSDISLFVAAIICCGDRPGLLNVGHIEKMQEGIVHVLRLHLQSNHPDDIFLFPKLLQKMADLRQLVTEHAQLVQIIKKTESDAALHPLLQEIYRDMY
# Retinoic acid receptor alpha (Homo sapiens), sequence (P10276 whole entry, looked up): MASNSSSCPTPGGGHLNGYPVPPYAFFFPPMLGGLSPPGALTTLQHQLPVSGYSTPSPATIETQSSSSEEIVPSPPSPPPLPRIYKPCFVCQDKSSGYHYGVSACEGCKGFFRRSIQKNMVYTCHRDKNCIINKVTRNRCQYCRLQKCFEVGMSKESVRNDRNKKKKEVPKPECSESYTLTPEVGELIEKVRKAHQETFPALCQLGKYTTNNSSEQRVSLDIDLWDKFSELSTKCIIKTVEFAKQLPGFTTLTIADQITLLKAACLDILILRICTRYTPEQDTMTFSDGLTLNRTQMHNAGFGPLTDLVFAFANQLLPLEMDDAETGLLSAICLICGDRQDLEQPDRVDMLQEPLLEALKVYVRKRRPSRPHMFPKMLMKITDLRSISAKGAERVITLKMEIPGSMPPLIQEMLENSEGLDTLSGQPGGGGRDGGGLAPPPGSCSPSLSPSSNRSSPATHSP
smiles,measurement,setting,value
O=C(Nc1ccccc1)Nc1ccnc(Cl)c1,outcome,[1],inactive
same,outcome,[2],inactive
CCOP(=S)(OCC)SCn1c(=O)oc2cc(Cl)ccc21,outcome,[3],inactive
CS/C(C)=N/OC(=O)N(C)SN(C)C(=O)O/N=C(\C)SC,AC50,[1],78.2 µM (active)
same,AC50,[2],72.2 µM (active)
same,outcome,[3],inactive
CN(C)C(=S)SSC(=S)N(C)C,AC50,[1],26.2 µM (active)
same,outcome,[2],inactive
same,outcome,[3],inactive
CCOc1cc(Oc2ccc(C(F)(F)F)cc2Cl)ccc1[N+](=O)[O-],outcome,[3],inactive
Fc1ccc(Oc2ccnc3cc(Cl)cc(Cl)c23)cc1,outcome,[3],inactive
CO/C=C(/C(=O)OC)c1ccccc1Oc1cc(Oc2ccccc2C#N)ncn1,outcome,[1],inactive
same,outcome,[2],inactive
same,outcome,[4],inactive
same,outcome,[5],inactive
same,outcome,[6],inactive
same,outcome,[7],inactive
N#Cc1nn(-c2c(Cl)cc(C(F)(F)F)cc2Cl)c(N)c1S(=O)C(F)(F)F (stereo unspecified),AC50,[1],22.7 µM (active)
same,outcome,[2],inactive
same,outcome,[4],inactive
CCc1nn(C)c(C(=O)NCc2ccc(C(C)(C)C)cc2)c1Cl,outcome,[3],inactive
CC1=C(C(=O)Nc2ccccc2)SCCO1,outcome,[1],inactive
same,outcome,[2],inactive
same,outcome,[3],inactive
CCCCNC(=O)n1c(NC(=O)OC)nc2ccccc21,outcome,[1],inactive
same,outcome,[2],inactive
same,outcome,[8],inactive
same,outcome,[3],inactive
CC(C)Oc1cc(-n2nc(C(C)(C)C)oc2=O)c(Cl)cc1Cl,AC50,[1],31.3 µM (active)
same,outcome,[2],inactive
same,outcome,[3],inactive
COc1nc(NC(C)C)nc(NC(C)C)n1,outcome,[3],inactive
CCON=C(CC)C1=C(O)CC(c2c(C)cc(C)cc2C)CC1=O (stereo unspecified),outcome,[1],inactive
same,outcome,[4],inactive
Cc1cc(Cl)ccc1OCC(=O)O,outcome,[1],inactive
same,outcome,[2],inactive
CC(C)C1(C)N=C(c2nc3ccccc3cc2C(=O)O)NC1=O (stereo unspecified),outcome,[3],inactive
CCOC(=O)C(Cl)Cc1cc(-n2nc(C)n(C(F)F)c2=O)c(F)cc1Cl (stereo unspecified),outcome,[3],inactive
Cc1c(F)c(F)c(COC(=O)C2C(/C=C(\Cl)C(F)(F)F)C2(C)C)c(F)c1F (stereo unspecified),outcome,[3],inactive
CCCC1COC(Cn2cncn2)(c2ccc(Cl)cc2Cl)O1 (stereo unspecified),AC50,[1],34.3 µM (active)
same,outcome,[2],inactive
same,outcome,[4],inactive
same,AC50,[6],10.5 µM (active)
same,outcome,[7],inactive
COc1cnc(OC)n2nc(NS(=O)(=O)c3c(OCC(F)F)cccc3C(F)(F)F)nc12,outcome,[3],inactive
N#Cc1cc(Br)c(O)c(Br)c1,outcome,[1],inactive
same,outcome,[2],inactive
same,outcome,[9],inactive
COC(=O)C(C)Oc1ccc(Oc2ccc(Cl)cc2Cl)cc1 (stereo unspecified),outcome,[8],inactive
same,outcome,[3],inactive
Cc1ccc(-c2c(Cl)nc(C#N)n2S(=O)(=O)N(C)C)cc1,AC50,[1],27.1 µM (active)
same,outcome,[2],inactive
same,outcome,[3],inactive
same,outcome,[6],inactive
CCOC(=O)CC(SP(=S)(OC)OC)C(=O)OCC (stereo unspecified),outcome,[1],inactive
same,outcome,[2],inactive
same,outcome,[6],inactive
CC(Oc1ccc(Cl)cc1Cl)C(=O)O (stereo unspecified),outcome,[4],inactive
OC(c1ccc(Cl)cc1)(c1cncnc1)c1ccccc1Cl (stereo unspecified),AC50,[3],12.5 µM (active)
same,AC50,[6],8.34 µM (active)
COP(N)(=O)SC (stereo unspecified),outcome,[3],inactive
same,outcome,[4],inactive
same,outcome,[6],inactive
CCCCC(CC)COC(=O)c1ccccc1C(=O)OCC(CC)CCCC (stereo unspecified),outcome,[3],inactive
same,outcome,[5],inactive
same,AC50,[6],8.8 µM (active)
COC(=O)c1ccccc1C(=O)OC,outcome,[3],inactive
same,outcome,[4],inactive
same,outcome,[6],inactive
C=CCC1=C(C)C(OC(=O)C2C(C=C(C)C)C2(C)C)CC1=O (stereo unspecified),outcome,[6],inactive
C#CCOS(=O)OC1CCCCC1Oc1ccc(C(C)(C)C)cc1 (stereo unspecified),outcome,[3],inactive
same,outcome,[5],inactive
same,AC50,[6],16.5 µM (active)
CCNc1nc(Cl)nc(NCC)n1,outcome,[3],inactive
same,outcome,[6],inactive
CNC(=O)ON=CC(C)(C)SC,outcome,[6],inactive
COP(=S)(OC)Oc1nc(Cl)c(Cl)cc1Cl,outcome,[3],inactive
same,outcome,[4],inactive
N#CC(CCc1ccc(Cl)cc1)(Cn1cncn1)c1ccccc1 (stereo unspecified),outcome,[3],inactive
Oc1ccccc1-c1ccccc1,AC50,[3],57.5 µM (active)
same,outcome,[3],inactive
same,outcome,[9],inactive
same,outcome,[5],inactive
same,AC50,[7],15.7 µM (active)
C=CC1(C)OC(=O)N(c2cc(Cl)cc(Cl)c2)C1=O (stereo unspecified),outcome,[3],inactive
same,AC50,[9],37.4 µM (active)
same,AC50,[6],6.97 µM (active)
same,outcome,[6],inactive
CCNc1nc(Cl)nc(NC(C)C)n1,outcome,[3],inactive
same,outcome,[5],inactive
same,outcome,[6],inactive
CCCN(CCC)c1c([N+](=O)[O-])cc(S(N)(=O)=O)cc1[N+](=O)[O-],outcome,[9],inactive
same,outcome,[10],inactive
same,outcome,[5],inactive
same,outcome,[6],inactive
same,AC50,[7],6.68 µM (active)
C=CCC1=C(C)[C@@H](OC(=O)[C@@H]2[C@@H](C=C(C)C)C2(C)C)CC1=O,outcome,[7],inactive
CCCCNC(=O)OCC#CI,outcome,[3],inactive
same,AC50,[9],6.55 µM (active)
same,outcome,[5],inactive
CC1COC(Cn2cncn2)(c2ccc(Oc3ccc(Cl)cc3)cc2Cl)O1 (stereo unspecified),outcome,[3],inactive
same,AC50,[6],1.89 µM (active)
COC(=O)N(OC)c1ccccc1COc1ccn(-c2ccc(Cl)cc2)n1,outcome,[3],inactive
same,AC50,[6],2.01 µM (active)
COc1ccc(C(c2ccc(OC)cc2)C(Cl)(Cl)Cl)cc1,AC50,[3],3.79 µM (active) and 3.62 µM (active) and 3.92 µM (active)
same,outcome,[4],inactive
same,outcome,[9],inactive
same,outcome,[5],inactive
same,outcome,[6],inactive
same,outcome,[7],inactive
CC(C)(C)c1ccc(CSc2cnn(C(C)(C)C)c(=O)c2Cl)cc1,outcome,[3],inactive
CON(C)C(=O)Nc1ccc(Cl)c(Cl)c1,AC50,[6],8.61 µM (active)
same,outcome,[7],inactive
CNC(=S)S,outcome,[3],inactive
same,outcome,[6],inactive
same,outcome,[7],inactive
CCCCOC(=O)c1ccccc1C(=O)OCCCC,AC50,[3],28.8 µM (active) and 38.1 µM (active) and 34.2 µM (active)
same,outcome,[4],inactive
same,AC50,[5],0.111 µM (active)
same,outcome,[6],inactive
same,outcome,[7],inactive
